This note sets out measurements from the supplement of paper PMC12532568.

Where a name gives a salt, the structure may show the parent alone.

The test deals with Danio rerio larvae Tg(actc1b:ZsGreen-LC3), 3 dpf. Put plainly: LC3 puncta relative area vs vehicle, without NH4Cl (log2 fold change); higher = more autophagosomes. To be noted: 10 µM; treatment time 16 h; NH4Cl: none. As to the method:
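Transgenic Tg(actc1b:ZsGreen-map1lc3) zebrafish larvae (2 dpf) were treated for 16 h with Tocris library compounds at 10 µM (n = 12 larvae per compound). Skeletal-muscle LC3 puncta area relative to body area was measured by high-content confocal imaging before and after 4 h of 100 mM NH4Cl (autophagic flux), normalised to vehicle (DMSO), and reported as log2 fold change.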
For the compound `COc1ccccc1N1CCN(CCCCN2C(=O)c3ccccc3C2=O)CC1` [NAN-190 hydrobromide], the “LC3 puncta (log2)” value turned out to be 0.201.

`COc1ccc2[nH]c(I)c(CCNC(C)=O)c2c1` [2-Iodomelatonin]: the “LC3 puncta (log2)” value worked out at 0.515.

For `O=C(OCCN1CCOCC1)C1(c2ccccc2)CCCCC1` [PRE-084 hydrochloride], the “LC3 puncta (log2)” value is 0.215.

For `O=C(OCCN1CCCCC1)c1c[nH]c2ccccc12`, the “LC3 puncta (log2)” value is 0.11.

Take `NC(=O)OCC(COC(N)=O)c1ccccc1` [Felbamate]: the “LC3 puncta (log2)” value was -0.737.

Regarding `CC1=NN(c2ccccc2)C(=O)C1` [Edaravone], the “LC3 puncta (log2)” value was 0.377.

On to `COc1cc(N)c(Cl)cc1C(=O)OCCCN1CCCCC1`, for which the “LC3 puncta (log2)” value was -0.0084.

Turning to `CC12CC3CC(C)(C1)CC(N)(C3)C2` [Memantine hydrochloride], the “LC3 puncta (log2)” value stood at 0.145.

As for `CC(C(O)c1ccc(O)cc1)N1CCC(Cc2ccccc2)CC1` (stereo not given) [Ifenprodil hemitartrate], the “LC3 puncta (log2)” value is -0.219.

In the case of `c1ccc(CN2CCC3(CCc4ccccc43)CC2)cc1` [L-693,403 maleate], the “LC3 puncta (log2)” value is -0.0234.

As to `Brc1c(NC2=NCCN2)ccc2nccnc12`, the “LC3 puncta (log2)” value worked out at 0.438.

`CC(N)(Cc1ccc(O)c(O)c1)C(=O)O` (stereo not given): the “LC3 puncta (log2)” value worked out at 0.269.

With `CC(C)[C@H]1CC[C@H](C(=O)N[C@H](Cc2ccccc2)C(=O)O)CC1` [Nateglinide], the “LC3 puncta (log2)” value worked out at 0.316.

Regarding `O=c1nc2ccccc2c2n1CC(CN1CCN(c3ccccc3)CC1)N2` (stereo not given), the “LC3 puncta (log2)” value was 0.0176.

Regarding `CN1CCC(=C2c3ccccc3CC(=O)c3sccc32)CC1` [Ketotifen fumarate], the “LC3 puncta (log2)” value is 0.589.

Turning to `CC(=O)NCC(=O)N[C@H](CCC(=O)O)C(=O)O` [N-Acetylglycyl-D-glutamic acid], the “LC3 puncta (log2)” value was -0.0216.

`O=C(/C=C/c1ccc(O)c(O)c1)O[C@H](Cc1ccc(O)c(O)c1)C(=O)O` [Rosmarinic acid]: the “LC3 puncta (log2)” value came out at 0.0606.

For `Fc1ccc(C(c2ccc(F)cc2)N2CCN(C/C=C/c3ccccc3)CC2)cc1` [Flunarizine dihydrochloride], the “LC3 puncta (log2)” value amounted to 0.219.

As for `O=C(NCCCN1CCCCCC1)C(c1ccccc1)C1CCCCC1` (stereo not given), the “LC3 puncta (log2)” value turned out to be 0.0552.

As to `c1ccc(N2CCN(CCCOc3ccc4c(c3)OCO4)CC2)cc1` [BP 554 maleate], the “LC3 puncta (log2)” value was 0.01.

For the compound `Cc1ccc(/C(=C\CN2CCCC2)c2ccccn2)cc1` [trans-Triprolidine hydrochloride], the “LC3 puncta (log2)” value is -0.298.

For the compound `NS(=O)(=O)c1cccc2c1c([N+](=O)[O-])cc1nc(O)c(O)nc12`, the “LC3 puncta (log2)” value was found to be 0.286.

Turning to `O=C(O)c1cc(=O)c2ccccc2[nH]1` [Kynurenic acid], the “LC3 puncta (log2)” value stood at 0.00327.

With `CSc1ccc2c(c1)C(N1CCN(C)CC1)Cc1ccccc1S2` (stereo not given) [Methiothepin maleate], the “LC3 puncta (log2)” value was -0.425.

Turning to `COc1ccc(CCN(C)CCc2ccc(OC)c(OC)c2)cc1OC` [YS-035 hydrochloride], the “LC3 puncta (log2)” value was determined as 0.265.

As to `CN(C)CCCSC(=N)N` [Dimaprit dihydrochloride], the “LC3 puncta (log2)” value turned out to be 0.203.

For `CN(C)CCCn1cc(C2=C(c3c[nH]c4ccccc34)C(=O)NC2=O)c2ccccc21`, the “LC3 puncta (log2)” value turned out to be 0.584.

Turning to `N[C@H](C(=O)O)c1cc(O)cc(O)c1`, the “LC3 puncta (log2)” value is 0.537.

Turning to `O=[N+]([O-])c1cccc2c(Br)[nH]nc12` [3-Bromo-7-nitroindazole], the “LC3 puncta (log2)” value came out at 0.159.

As to `CC(C)CC(NC(=O)OCC1c2ccccc2-c2ccccc21)C(=O)O` (stereo not given), the “LC3 puncta (log2)” value worked out at 0.0242.

In the case of `CC(Cc1ccc(O)c(O)c1)(NN)C(=O)O` [(S)-(-)-Carbidopa], the “LC3 puncta (log2)” value came to 0.0108.

For `CN1CCN(C2=Cc3ccccc3Oc3ccc(Cl)cc32)CC1`, the “LC3 puncta (log2)” value was 0.742.

With `COCCOC(=O)C1=C(C)NC(C)=C(C(=O)OC(C)C)C1c1cccc([N+](=O)[O-])c1` (stereo not given) [Nimodipine], the “LC3 puncta (log2)” value came to 0.31.

Regarding `Cc1noc(NS(=O)(=O)c2ccc(N)cc2)c1C` [Sulfisoxazole], the “LC3 puncta (log2)” value was determined as 0.239.

As for `N[C@@H](C(=O)O)c1ccc(O)c(C(=O)O)c1` [(R)-3-Carboxy-4-hydroxyphenylglycine], the “LC3 puncta (log2)” value was 0.211.

On to `CCCCCCN(CCCCCC)C(=O)Cc1c(-c2ccc(F)cc2)[nH]c2ccccc12`, for which the “LC3 puncta (log2)” value came to 0.084.

`O=C1CN(/N=C/c2ccc(-c3ccc([N+](=O)[O-])cc3)o2)C(=O)N1` [Dantrolene, sodium salt]: the “LC3 puncta (log2)” value is 0.18.

With `CC[C@@H]1C(=O)OC[C@@H]1Cc1cncn1C` [Pilocarpine hydrochloride], the “LC3 puncta (log2)” value amounted to 0.203.

Turning to `CC1(C(=O)O)NCCc2cc(O)c(O)cc21` (stereo not given) [Salsolinol-1-carboxylic acid], the “LC3 puncta (log2)” value is 0.463.

For the compound `CC#CCOC(=O)C1=CCCN(C)C1` [Arecaidine but-2-ynyl ester tosylate], the “LC3 puncta (log2)” value was 0.463.
